Screens from PubChem BioAssay.
Hits are enriched below; roughly 2.3% of the tested compounds scored in any of these assays.
CHO-K1 Ca antag: M1 antagonist counterscreen hit in parental CHO-K1 cells; ATP-induced calcium, Fluo-8 fluorescence; inhibition, % at 3 µM; 360,000 compounds, 0.6% hits;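 active means inhibition above a per-plate cutoff, the plate's mean sample inhibition plus 3 SD, cut at about 24% in these data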;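 further: 0% = DMSO plus EC80 ATP and 100% = DMSO alone without ATP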
CHO-K1 Ca PAM: nonselective calcium activators in parental CHO-K1 cells, primary screen, counter-screen for M1 PAM project, cell-based, Fluo-8 calcium fluorescence, full deck, 1536-well; ATP EC20; 0% at ATP EC20, 100% at ATP max; activation, % at 3 µM; 360,000 compounds, 0.02% hits;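 active means activation above the run cutoff, the mean activation of all test compounds plus 3 SD, cut at about 40% in these data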;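 further: peak over basal fluorescence ratio in a 140 s read after ATP addition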
CHO-K1 Ca ag: counter-screen for M1 agonists: effect in parental CHO-K1 cells. Fluo-8 calcium fluorescence; scaled to maximal ATP response, vehicle zero. 360,000 compounds, 0.48% hits. AID 602248, 2012. activation, % at 3 µM; in the data active means activation above about 15%;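 further: untransfected CHO-K1 host cells lacking M1 receptor as counterscreen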
CHRM1 antagonist: human M1 muscarinic receptor antagonists, primary screen, CHO-K1 cells, Fluo-8 calcium fluorescence, 1536-well. inhibition, % at 3 µM. AID 588852, 2011. CHO-K1 hM1, ACh EC80 antagonist. 360,000 compounds, 1.3% hits. Muscarinic acetylcholine receptor M1 (Homo sapiens), P11229;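 active means percent inhibition above its own plate's cutoff, namely the mean of that plate's compound wells plus 3 SD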;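 further: peak over basal fluorescence ratio during 140 s after agonist addition; 0% = ACh EC80 plus DMSO and 100% = DMSO alone without agonist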
Target sequence (P11229 whole entry, looked up): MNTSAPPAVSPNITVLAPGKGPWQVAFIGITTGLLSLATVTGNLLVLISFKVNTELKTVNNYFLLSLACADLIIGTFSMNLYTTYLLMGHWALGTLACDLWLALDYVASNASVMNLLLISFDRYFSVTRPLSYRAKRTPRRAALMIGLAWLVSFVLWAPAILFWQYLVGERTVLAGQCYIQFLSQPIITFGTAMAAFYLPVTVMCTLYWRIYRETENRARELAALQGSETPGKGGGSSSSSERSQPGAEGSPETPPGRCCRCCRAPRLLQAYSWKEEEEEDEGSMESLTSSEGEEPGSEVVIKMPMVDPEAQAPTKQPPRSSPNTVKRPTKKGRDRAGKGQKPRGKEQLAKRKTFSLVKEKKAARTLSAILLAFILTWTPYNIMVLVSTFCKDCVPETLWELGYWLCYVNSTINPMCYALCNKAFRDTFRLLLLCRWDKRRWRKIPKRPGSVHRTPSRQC
CHRM1 PAM: human M1 muscarinic receptor positive allosteric modulators, primary screen, CHO-K1 cells, Fluo-8 calcium fluorescence, 1536-well; CHO-K1 hM1, ACh EC20; 0% = ACh EC20, 100% = maximal ACh; activation, % at 3 µM; 360,000 compounds, 0.088% hits; in the data active means activation above about 19%, passing the limit was not always enough
M1 ag: human M1 muscarinic receptor agonists, primary screen, Fluo-8 calcium fluorescence, CHO-K1 cells, HTS; Muscarinic acetylcholine receptor M1 (Homo sapiens), P11229; CHO-K1 hM1, agonist mode; 0% DMSO, 100% acetylcholine EC100; activation, % at 3 µM; 360,000 compounds, 0.33% hits;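 active means activation above the run's mean compound activation plus 3 SD, cut at about 16% in these data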;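 further: peak over basal fluorescence ratio within a 140 s kinetic read after compound addition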
Starred values were filed as active, the others as inactive.

Screening CN(c1cccc(NC(=O)c2ccc(N(C)S(=O)(=O)c3ccccc3)cc2)c1)S(C)(=O)=O returned CHO-K1 Ca antag 24.3*, CHO-K1 Ca PAM -11.8, CHO-K1 Ca ag 16.3*, CHRM1 antagonist 27.8*, CHRM1 PAM -34.6 and M1 ag -5.3.
`CCc1nc2ccc(C(=O)Nc3cc(-c4ccccc4)ccc3OC)cn2c1N(C=O)CCC(C)C` gave CHO-K1 Ca antag -9.0, CHO-K1 Ca PAM 12.6, CHO-K1 Ca ag 0.5, CHRM1 antagonist -12.4, CHRM1 PAM 13.0 and M1 ag 0.6.
CCN(CC)c1ccc(/C=C(\C#N)C(=O)c2ccc(Br)cc2)cc1 was read as CHO-K1 Ca antag 74.1*, CHO-K1 Ca PAM -6.0, CHO-K1 Ca ag 109.6*, CHRM1 antagonist 84.9*, CHRM1 PAM -20.8 and M1 ag 178.1*.
O=C(Nc1ccc(Br)cc1)c1ccc(F)c(S(=O)(=O)NCc2cccs2)c1 was read as CHO-K1 Ca antag 28.3*, CHO-K1 Ca PAM 0.1, CHO-K1 Ca ag 10.7, CHRM1 antagonist 34.4*, CHRM1 PAM -19.3 and M1 ag -2.4.
Screening COc1cc(/C=C2\SC(=S)N(NC(=O)c3cccc(O)c3)C2=O)ccc1O returned CHO-K1 Ca antag 13.1, CHO-K1 Ca PAM -34.0, CHO-K1 Ca ag 13.6, CHRM1 antagonist 22.6, CHRM1 PAM -5.5 and M1 ag 16.5*.
Cc1ccc(-c2cnc(C(O)c3cccc(Cl)c3)[nH]2)cc1 (stereo not drawn) was read as CHO-K1 Ca antag -5.3, CHO-K1 Ca PAM 1.9, CHO-K1 Ca ag 0.7, CHRM1 antagonist -9.5, CHRM1 PAM -0.3 and M1 ag 0.5.
For Cc1ccc2c(c1)[C@H]1[C@H](CO2)[C@H](c2ccccc2)[C@]2(C)C(=O)Nc3ccc(Cl)cc3C(=O)N12 the results were CHO-K1 Ca antag -16.1, CHO-K1 Ca PAM 8.6, CHO-K1 Ca ag 0.5, CHRM1 antagonist 35.2*, CHRM1 PAM -21.9 and M1 ag -6.0.
For CC(=O)Nc1ccc(N2C(=O)c3cccc4c(O)ccc(c34)C2=O)cc1 the results were CHO-K1 Ca antag 21.4, CHO-K1 Ca PAM -23.2, CHO-K1 Ca ag 40.6*, CHRM1 antagonist 38.9*, CHRM1 PAM -32.0 and M1 ag 98.0*.
For CCOc1ccccc1CNS(=O)(=O)c1ccc(-c2cnc(C3CC3)o2)cc1 the results were CHO-K1 Ca antag 14.2, CHO-K1 Ca PAM -15.3, CHO-K1 Ca ag 13.4, CHRM1 antagonist 35.8*, CHRM1 PAM -15.1 and M1 ag 3.1.
C=Cc1ccc(C(=O)N2CCCC(Nc3ccc4c(c3)OCCO4)C2)cc1 (stereo not drawn) was read as CHO-K1 Ca antag -20.8, CHO-K1 Ca PAM 31.1, CHO-K1 Ca ag 3.8, CHRM1 antagonist -9.8, CHRM1 PAM 11.2 and M1 ag -2.4.
For CC(OC(=O)CCCN=C1NS(=O)(=O)c2ccccc21)C(=O)c1ccccc1 (stereo not drawn) the results were CHO-K1 Ca antag -4.1, CHO-K1 Ca PAM 6.0, CHO-K1 Ca ag 16.0*, CHRM1 antagonist 4.6, CHRM1 PAM -3.4 and M1 ag 19.3*.
Screening CCOC(=O)N1CCN(Cc2c(O)ccc3ccccc23)CC1 returned CHO-K1 Ca antag -3.5, CHO-K1 Ca PAM -6.7, CHO-K1 Ca ag 16.0*, CHRM1 antagonist -4.9, CHRM1 PAM 2.5 and M1 ag 3.9.
O=C(NCc1ccccc1)/C(=C\c1ccc([N+](=O)[O-])cc1)NC(=O)c1ccco1 was read as CHO-K1 Ca antag -0.9, CHO-K1 Ca PAM -2.0, CHO-K1 Ca ag 1.3, CHRM1 antagonist -11.2, CHRM1 PAM 15.1 and M1 ag 17.0*.
Screening CN(C)CCCNc1nc(N)c([N+](=O)[O-])c(NCc2ccccc2)n1 returned CHO-K1 Ca antag 2.0, CHO-K1 Ca PAM 2.7, CHO-K1 Ca ag 0.2, CHRM1 antagonist 51.8*, CHRM1 PAM -21.5 and M1 ag -9.6.
O=C(NN1C(=O)C2C3c4ccccc4C(c4ccccc43)[C@@H]2C1=O)c1ccccc1 (stereo partly drawn) was read as CHO-K1 Ca antag -9.5, CHO-K1 Ca PAM 16.2, CHO-K1 Ca ag 0.2, CHRM1 antagonist -4.8, CHRM1 PAM 7.2 and M1 ag -9.0.
Screening Cc1cccc(NC(=O)COC(=O)c2ccc(S(=O)(=O)N3CCCCCC3)cc2)c1 returned CHO-K1 Ca antag -1.4, CHO-K1 Ca PAM -21.3, CHO-K1 Ca ag 0.2, CHRM1 antagonist -11.7, CHRM1 PAM 9.3 and M1 ag -3.2.
`Nc1nc(Nc2ccccc2)nc(NCc2ccccc2)c1[N+](=O)[O-]` gave CHO-K1 Ca antag -0.9, CHO-K1 Ca PAM 14.9, CHO-K1 Ca ag 20.0*, CHRM1 antagonist -5.0, CHRM1 PAM 3.4 and M1 ag -3.2.
Screening CCOC(=O)c1c(C)[nH]c(C(=O)COC(=O)c2ccccc2NC(=O)c2ccco2)c1C returned CHO-K1 Ca antag 32.2*, CHO-K1 Ca PAM -9.7, CHO-K1 Ca ag 0.0, CHRM1 antagonist 11.6, CHRM1 PAM -1.6 and M1 ag -3.4.
`COCCCNc1nc(N)c([N+](=O)[O-])c(NCc2ccccc2)n1` gave CHO-K1 Ca antag -18.8, CHO-K1 Ca PAM 9.4, CHO-K1 Ca ag 3.9, CHRM1 antagonist 3.0, CHRM1 PAM -3.1 and M1 ag 2.3.
Screening O=C(O)c1ccc2c(c1)SC1=NS(=O)(=O)CCN12 returned CHO-K1 Ca antag -14.7, CHO-K1 Ca PAM 29.8, CHO-K1 Ca ag 0.9, CHRM1 antagonist -7.2, CHRM1 PAM 6.1 and M1 ag -3.6.
`COC(=O)c1nn(-c2ccc(OC)cc2)c(=O)cc1NN` gave CHO-K1 Ca antag -19.0, CHO-K1 Ca PAM 15.9, CHO-K1 Ca ag 0.1, CHRM1 antagonist 59.0*, CHRM1 PAM -18.9 and M1 ag -11.5.
For CCCCNC(=O)C1(C)CCC(=O)N1CCOC (stereo not drawn) the results were CHO-K1 Ca antag 33.2*, CHO-K1 Ca PAM -7.6, CHO-K1 Ca ag -0.5, CHRM1 antagonist 0.2, CHRM1 PAM 6.8 and M1 ag 2.4.
O=C(c1cc([N+](=O)[O-])ccc1N1CCOCC1)N1CCN(S(=O)(=O)c2ccc(F)cc2)CC1 was read as CHO-K1 Ca antag 3.7, CHO-K1 Ca PAM -23.0, CHO-K1 Ca ag 0.3, CHRM1 antagonist 27.9*, CHRM1 PAM -9.1 and M1 ag -2.2.
Screening CCN(Cc1ccccc1)C(=O)c1cc(-c2ccc(OC)c(OC)c2)nc2ccccc12 returned CHO-K1 Ca antag 3.2, CHO-K1 Ca PAM -6.1, CHO-K1 Ca ag 4.9, CHRM1 antagonist 34.8*, CHRM1 PAM -12.1 and M1 ag -3.5.
Screening CCOc1ccc(CCN2C(=S)N([C@@H](Cc3ccc(O)cc3)CN3CCC[C@@H]3CN3C(=S)NC[C@@H]3CC(C)C)C[C@@H]2Cc2ccc(O)cc2)cc1 returned CHO-K1 Ca antag 8.2, CHO-K1 Ca PAM 11.7, CHO-K1 Ca ag 0.4, CHRM1 antagonist 12.9, CHRM1 PAM 4.5 and M1 ag -6.1.
